The source of these data is PubChem BioAssay (NCATS).

The target of assay [1] is Rap guanine nucleotide exchange factor 3 (Homo sapiens) (UniProt O95398). The assay can be described thus: Confirmatory qHTS for antagonist of cAMP-regulated guanine nucleotide exchange factor 3 (EPAC1) (AID 1645880). Further: nearly all actives have a fitted effect of over 55% in size. Further: potency means the concentration at half of the fitted maximal effect. The method, boiled down:
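Nucleotide exchange uses 100 nM EPAC1, 250 nM RAP1B-BODIPY-GDP and 50 uM GDP, with compounds in a concentration-titration series. After 5 min at room temperature, fluorescence (480 nm ex/540 nm em) is read every 5 min for 30 min. Data are normalized to control ATA and DMSO.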
In general terms: In qHTS, concentration-response curves come from the screen itself.

Assay [2] has the same target. The assay is described as follows: Confirmatory qHTS for agonist of cAMP-regulated guanine nucleotide exchange factor 3 (EPAC1) (AID 1645881). Further: nearly all actives have a fitted effect of over 75% in size. Further: potency means the concentration at half of the fitted maximal effect.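 On activation: EPAC1 catalysed release of BODIPY-GDP from Rap1B seen as fluorescence loss; 100% = effect of cAMP agonist control.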
Assay [3] concerns the target Rap guanine nucleotide exchange factor 4 (Homo sapiens) (UniProt Q8WZA2). The assay is described as follows: Confirmatory qHTS for agonist of cAMP-regulated guanine nucleotide exchange factor 4 (EPAC2) (AID 1645884).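 Further: nucleotide exchange releases bodipy-GDP from Rap1 and this lowers its fluorescence; nearly all actives have a fitted effect of over 65% in size.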 Further: potency means the concentration at half of the fitted maximal effect. On activation: on the % scale 0 is the no-effect control and ±100 the full control effect.
Assay [4] has the same target. The assay can be described thus: Confirmatory qHTS for antagonist of cAMP-regulated guanine nucleotide exchange factor 4 (EPAC2) (AID 1645885). Further: nearly all actives have a fitted effect of over 25% in size. Further: potency means the concentration at half of the fitted maximal effect. On activity change, negative = inhibition: on the % scale 0 is the no-effect control and ±100 the full control effect.
The target of assay [5] is Rap guanine nucleotide exchange factor 3 (Homo sapiens) (UniProt O95398). The assay is described as follows: Counterscreen qHTS for antagonist of cAMP-regulated guanine nucleotide exchange factor 3 (EPAC1) (AID 1645888).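 Further: fluorescence loss as bound BODIPY-GDP is released from Rap1B; % of control where 0% means no effect.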 Summed up: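 Rap1B-BODIPY-GDP 250 nM + GDP 50 uM; cpds 7-pt, final 9.74 nM–152 uM (activator mode) or from 7.32 nM upwards (inhibitor mode); RT; FI 480/540 nm at 5 and 30 min, then ± cAMP, reread.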
On the technique in general: The purpose of a counterscreen is to sort out artefacts and off-target activity.

Inconclusive results are not listed. Unmarked numbers belong to inactive results. The source made the active and inactive calls. The call rests on the fitted dose curve; in most records, active means well fitted curve in the direction sought with a large enough effect; inconclusive means small, poorly fitted or top-dose-only effect, or another doubt; inactive means no such curve, though single readings can be large; an effect the other way counts as inactive or inconclusive.

Chain of Rap guanine nucleotide exchange factor 3 (Homo sapiens) (O95398 whole entry, looked up): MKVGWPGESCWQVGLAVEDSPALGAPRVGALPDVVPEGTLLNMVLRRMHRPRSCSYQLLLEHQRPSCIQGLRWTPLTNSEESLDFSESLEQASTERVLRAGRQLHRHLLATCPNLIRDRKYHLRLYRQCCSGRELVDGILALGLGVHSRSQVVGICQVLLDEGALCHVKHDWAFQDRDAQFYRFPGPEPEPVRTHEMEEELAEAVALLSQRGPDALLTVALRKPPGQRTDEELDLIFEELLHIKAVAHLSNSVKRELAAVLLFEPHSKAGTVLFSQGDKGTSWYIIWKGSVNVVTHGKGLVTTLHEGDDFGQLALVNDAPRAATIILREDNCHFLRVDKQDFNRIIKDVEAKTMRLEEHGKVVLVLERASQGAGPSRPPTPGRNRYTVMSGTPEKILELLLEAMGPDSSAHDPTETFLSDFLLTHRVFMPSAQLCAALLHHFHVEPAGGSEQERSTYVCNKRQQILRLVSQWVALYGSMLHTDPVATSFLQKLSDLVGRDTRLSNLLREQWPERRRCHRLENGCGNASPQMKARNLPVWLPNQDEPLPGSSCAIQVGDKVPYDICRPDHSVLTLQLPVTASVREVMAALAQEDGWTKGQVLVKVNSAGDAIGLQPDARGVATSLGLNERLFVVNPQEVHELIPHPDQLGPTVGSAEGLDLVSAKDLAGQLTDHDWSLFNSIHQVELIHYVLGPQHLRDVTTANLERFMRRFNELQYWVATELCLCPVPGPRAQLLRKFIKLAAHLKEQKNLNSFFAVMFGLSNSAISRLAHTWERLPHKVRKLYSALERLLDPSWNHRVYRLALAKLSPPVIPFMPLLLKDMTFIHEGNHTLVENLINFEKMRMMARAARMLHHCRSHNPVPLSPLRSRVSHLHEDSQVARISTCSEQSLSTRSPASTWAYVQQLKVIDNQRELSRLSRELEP
Chain of Rap guanine nucleotide exchange factor 4 (Homo sapiens) (Q8WZA2 whole entry, looked up): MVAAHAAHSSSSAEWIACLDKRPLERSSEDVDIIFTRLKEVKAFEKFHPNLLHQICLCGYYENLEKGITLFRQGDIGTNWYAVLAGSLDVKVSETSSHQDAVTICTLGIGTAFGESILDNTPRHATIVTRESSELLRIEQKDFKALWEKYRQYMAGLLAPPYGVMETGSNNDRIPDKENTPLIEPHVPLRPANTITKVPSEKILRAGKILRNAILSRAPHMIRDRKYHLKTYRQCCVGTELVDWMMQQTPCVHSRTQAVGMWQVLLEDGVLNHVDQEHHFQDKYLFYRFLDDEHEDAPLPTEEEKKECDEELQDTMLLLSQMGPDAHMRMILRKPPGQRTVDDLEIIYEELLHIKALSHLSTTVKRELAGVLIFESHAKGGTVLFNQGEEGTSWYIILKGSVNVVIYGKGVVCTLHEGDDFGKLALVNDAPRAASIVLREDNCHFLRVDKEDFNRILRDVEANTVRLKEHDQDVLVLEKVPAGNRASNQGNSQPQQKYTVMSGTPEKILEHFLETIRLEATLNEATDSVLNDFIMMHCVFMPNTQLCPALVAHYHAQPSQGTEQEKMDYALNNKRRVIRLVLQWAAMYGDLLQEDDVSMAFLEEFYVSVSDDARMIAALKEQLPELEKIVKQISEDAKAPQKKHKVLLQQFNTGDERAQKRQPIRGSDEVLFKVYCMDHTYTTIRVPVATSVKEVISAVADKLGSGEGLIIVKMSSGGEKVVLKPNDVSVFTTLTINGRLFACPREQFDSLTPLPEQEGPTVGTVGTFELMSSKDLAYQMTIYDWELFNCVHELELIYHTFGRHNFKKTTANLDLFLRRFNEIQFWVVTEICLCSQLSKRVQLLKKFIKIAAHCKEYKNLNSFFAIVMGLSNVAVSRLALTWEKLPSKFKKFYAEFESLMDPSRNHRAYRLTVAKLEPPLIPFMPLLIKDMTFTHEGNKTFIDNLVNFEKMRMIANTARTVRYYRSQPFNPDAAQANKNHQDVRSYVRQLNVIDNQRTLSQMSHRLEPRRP

Take `CC(C)C1CC2=C(C(=O)OC(C)(C)O2)C(c2ccc(F)cc2)O1` (stereo not given): the Potency result in assay [1], in assay [2] and in assay [4] was “inactive” each time. The activation in assay [3] is 4.14% [at 17.1 µM, percent relative to cAMP agonist control]. Besides, the activity change, negative = inhibition in assay [5] is -3.34% [at 30.8 µM].

For `Cc1ccc(Cl)c2c1N[C@@H](c1ccc(C(=O)O)cc1)[C@H]1CC=C[C@@H]21`, the Potency in assay [1] is 84.9 µM (active). Also, the Potency result in assay [2], in assay [3], in assay [4] and in assay [5] was “inactive” throughout.

As to `O=C(/C=C/c1ccco1)NC(=S)Nc1cccc([N+](=O)[O-])c1`, the Potency in assay [1] was 20 µM (active). The Potency entry in assay [2] and in assay [4] was “inactive” in each case. In assay [3], the activation was 7.76% [at 17.1 µM, percent relative to cAMP agonist control]. The activity change, negative = inhibition in assay [5] is -9.95% [at 30.8 µM].

With `CC(C)OC(=O)/C(=C/c1ccc2c(c1)c1ccccc1n2C)NC(=O)c1ccccc1`, the Potency result in assay [1], in assay [2], in assay [3], in assay [4] and in assay [5] was “inactive” in each case.

As for `CCCN(CCC)Cc1cc(=O)oc2cc(C)cc(C)c12`, the Potency result in assay [1], in assay [2], in assay [3] and in assay [5] was “inactive” throughout. For the same compound, the Potency in assay [4] is 12 µM (active).

With `CC(/C=C1\SC(=S)N(NS(=O)(=O)c2ccc(C)cc2)C1=O)=C\c1ccccc1`, the Potency in assay [1] was 26.9 µM (active); in assay [4], 47.8 µM (active). Moreover, the Potency result in assay [2], in assay [3] and in assay [5] was “inactive” each time.

Consider `CCN(CC)c1ccc2cc(-c3nc(-c4ccccc4F)no3)c(=O)oc2c1`, for which the Potency result in assay [1] and in assay [5] was “inactive” each time. For the same compound, the figures for the Potency in assay [2], in assay [3] and in assay [4] were 50.1 µM (active), 5.01 µM (active) and 4.78 µM (active), respectively.

With `NS(=O)(=O)c1ccc(NC2=CC(=O)C(=O)c3ccccc32)cc1`, the figures for the Potency in assay [1] and in assay [4] were 26.9 µM (active) and 84.9 µM (active), respectively. In addition, the Potency entry in assay [2], in assay [3] and in assay [5] was “inactive” in each case.

As to `CCc1nn2c(-c3ccccc3OC)ccnc2c1-c1ccccc1`, the Potency entry in assay [1], in assay [2], in assay [3] and in assay [5] was “inactive” in each case. In assay [4], the outcome is “inactive [at 12.7 µM]”.

On to `CC1(C(=O)NS(=O)(=O)c2ccc(F)cc2F)CCN1C(=O)C1(c2ccc(Cl)cc2)CCC1` (stereo not given), for which, in assay [1], the Potency is 9.53 µM (active). Moreover, the Potency result in assay [2], in assay [3], in assay [4] and in assay [5] was “inactive” in each case.

Turning to `NNc1nc2c(Cl)cccc2s1`, the Potency entry in assay [1], in assay [2], in assay [3] and in assay [5] was “inactive” in each case. Moreover, the Potency in assay [4] is 95.3 µM (active).

As to `COc1ccc(S(=O)(=O)N2CCOC23CCN(S(=O)(=O)c2cc(F)ccc2F)CC3)cc1`, the Potency entry in assay [1], in assay [2] and in assay [4] was “inactive” in each case. In assay [3], the activation is 4.71% [at 17.1 µM, percent relative to cAMP agonist control]. Besides, the activity change, negative = inhibition in assay [5] was -8.89% [at 30.8 µM].

Consider `COc1ccc(N2CCN(C(c3ccccc3F)c3sc4nc(-c5ccco5)nn4c3O)CC2)cc1` (stereo not given), for which the Potency entry in assay [1], in assay [2], in assay [3], in assay [4] and in assay [5] was “inactive” throughout.

`CC(C)CC1C(=O)N(Cc2cn(CCC3OCCO3)nn2)CCS(=O)(=O)N1Cc1ccc(-c2ccc(F)cc2)cc1` (stereo not given): the Potency entry in assay [1] and in assay [2] was “inactive” in each case. In assay [3], the activation is 7.64% [at 17.1 µM, percent relative to cAMP agonist control]. In assay [4], the Potency is 4.26 µM (active). Besides, in assay [5], the activity change, negative = inhibition is -16% [at 30.8 µM].

In the case of `Cc1cc(=O)n(Cc2cccc(Cl)c2)c2c1c(C)nn2C`, the Potency entry in assay [1], in assay [2], in assay [3], in assay [4] and in assay [5] was “inactive” each time.

For the compound `Cc1cc(Nc2ccccc2)n(-c2nc3ccccc3[nH]2)n1`, the Potency result in assay [1], in assay [2] and in assay [4] was “inactive” throughout. Moreover, the activation in assay [3] is 5.09% [at 17.1 µM, percent relative to cAMP agonist control]. In assay [5], the activity change, negative = inhibition is -0.198% [at 30.8 µM].

In the case of `CCOc1ccc(CCNC(=O)c2ccc3c(=O)[nH]c4c(C(=O)NC(C)C)sc(=S)n4c3c2)cc1`, the Potency in assay [1] was 21.3 µM (active). The Potency entry in assay [2], in assay [3], in assay [4] and in assay [5] was “inactive” in each case.

For the compound `COc1ccc(-c2nc3n(c(=O)c2C#N)CCS3)cc1`, the Potency result in assay [1], in assay [2] and in assay [4] was “inactive” in each case. The activation in assay [3] is 4.85% [at 17.1 µM, percent relative to cAMP agonist control]. The activity change, negative = inhibition in assay [5] is -1.96% [at 30.8 µM].

Consider `CCc1nnc(NS(=O)(=O)c2ccc(Nc3ccc([N+](=O)[O-])c4nonc34)cc2)s1`, for which the Potency in assay [1] is 42.6 µM (active). The Potency entry in assay [2], in assay [3], in assay [4] and in assay [5] was “inactive” each time.

As for `CCCC1C2CN(C(C)C)CC=C2C(C#N)=C(N)C1(C#N)C#N` (stereo not given), the Potency in assay [1] is 37.9 µM (active); in assay [2], 35.5 µM (active); in assay [3] it was 56.2 µM (active); in assay [4], 33.8 µM (active). The Potency entry in assay [5] is “inactive”.

As for `CCOC(=O)c1sc(N2C(=O)C(O)=C(C(=O)c3ccco3)C2c2cccc([N+](=O)[O-])c2)nc1C` (stereo not given), the Potency in assay [1] was 5.36 µM (active). Further, the Potency entry in assay [2], in assay [3], in assay [4] and in assay [5] was “inactive” throughout.

In the case of `C=CCn1c(-c2ccc(S(=O)(=O)N3CCOCC3)cc2)csc1=Nc1ccccc1`, the Potency entry in assay [1], in assay [2], in assay [3], in assay [4] and in assay [5] was “inactive” in each case.

With `CCOC(=O)CSc1ccc2nnc(-c3ccccc3)n2n1`, the Potency result in assay [1], in assay [2] and in assay [4] was “inactive” each time. The activation in assay [3] was 7.87% [at 17.1 µM, percent relative to cAMP agonist control]. Moreover, the activity change, negative = inhibition in assay [5] is -6.6% [at 30.8 µM].

As for `CCc1cc2c(-c3ccccc3)cc(=O)oc2cc1OCC(=O)NCC1CCC(C(=O)O)CC1` (stereo not given), the Potency entry in assay [1], in assay [2], in assay [3], in assay [4] and in assay [5] was “inactive” in each case.
